About 6,000 (1.7%) of roughly 350,000 compounds were called active. Roughly 5% stayed inconclusive and do not appear here. Rule as the data show it: active = CPE inhibition above about 20% (passing the limit was not always enough); inconclusive = no clear call, values can overlap the other calls; tested in BHK-21 cells. The list comes from a sample in which actives are over-represented; it also holds similar structures and randomly drawn compounds.
Test: inhibitors of DENV2 cytopathic effect, primary screen, cell-based, plate reader, single concentration (AID 651640);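 also: 0% = median of neutral control wells and 100% = median of positive control wells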
Settings: DENV2-infected cells, cytopathic effect rescue, at 9.99 µM, hits give high values
For `CO[C@@H]1CN(C)C(=O)c2cc(NC(=O)C3CCCC3)ccc2OC[C@H](C)N(C)C[C@@H]1C`, the CPE inhibition was 4.63% (inactive). In the case of `COc1ccc(S(=O)(=O)N(C)C[C@@H]2Oc3c(NS(=O)(=O)c4ccccc4)cccc3C(=O)N([C@@H](C)CO)C[C@@H]2C)cc1`, the CPE inhibition is reported as -6.28% (inactive). With `Cc1ccc2nc(-c3ccc(CN4CCC(n5cc(-c6ccccc6)[nH]c5=O)CC4)cc3)c(-c3ccccc3)nc2c1` the CPE inhibition was -12.7% (inactive). In the case of `C[C@H](O)C#Cc1ccc([C@@H]2[C@@H](CO)N3CCCCN(C(=O)c4ccc(F)cc4)C[C@H]23)cc1`, the CPE inhibition is reported as 4.05% (inactive). With `Cc1ccc(S(=O)(=O)Nc2ccc3c(c2)C(=O)N([C@H](C)CO)C[C@H](C)[C@H](CN(C)Cc2ccc(Cl)c(Cl)c2)O3)cc1` the CPE inhibition was -4.04% (inactive). In the case of `OC[C@H]1[C@@H](c2ccc(/C=C/c3ccccc3)cc2)[C@H]2CN(Cc3cccnc3)CCCCN21`, the CPE inhibition is reported as 23.8% (active). For `O=C(C[C@H]1CC[C@H]2[C@@H](COC[C@H](O)CN2CCC(F)(F)F)O1)N1CCC(Cc2ccccc2)CC1`, the CPE inhibition was 0.858% (inactive). In the case of `COc1ccc(NC(=O)Nc2ccc3c(c2)C(=O)N([C@H](C)CO)C[C@@H](C)[C@@H](CN(C)C(=O)NC(C)C)OCCCC[C@H](C)O3)cc1`, the CPE inhibition is reported as 4.29% (inactive). In the case of `CNC(=O)C[C@@H]1CC[C@H]2[C@H](COc3ccc(NC(=O)C4CC4)cc3C(=O)N2C)O1`, the CPE inhibition is reported as -4.01% (inactive). In the case of `COc1ccc(S(=O)(=O)N(C)C[C@H]2Oc3ccc(NC(=O)CCC(F)(F)F)cc3CC(=O)N([C@H](C)CO)C[C@@H]2C)cc1`, the CPE inhibition is reported as 15.8% (inactive). With `C[C@@H]1CCCCO[C@H](CN(C)Cc2ccc(Cl)c(Cl)c2)[C@H](C)CN([C@@H](C)CO)C(=O)c2cc(NC(=O)CCC(F)(F)F)ccc2O1` the CPE inhibition was 2.84% (inactive). With `C[C@@H]1CN([C@H](C)CO)C(=O)c2cc(NS(C)(=O)=O)ccc2O[C@@H]1CN(C)S(C)(=O)=O` the CPE inhibition was -0.244% (inactive). With `C[C@@H]1CN([C@@H](C)CO)S(=O)(=O)c2ccc(Br)cc2O[C@H]1CN(C)S(=O)(=O)c1ccccc1` the CPE inhibition was -1.43% (inactive). In the case of `Cc1cc(C)n(CCNS(=O)(=O)c2ccc(Cl)cc2)n1`, the CPE inhibition is reported as 8.8% (inactive). For `COc1cccc(C(=O)Nc2ccc3c(c2)C(=O)N(C)[C@H]2CC[C@H](CC(=O)N[C@@H](C)c4ccccc4)O[C@H]2CO3)c1`, the CPE inhibition was -3.06% (inactive). With `CCS(=O)(=O)N1[C@H](CO)[C@@H](c2ccccc2)C12CN(C(=O)C1CCC1)C2` the CPE inhibition was -6.37% (inactive). In the case of `COc1ccccc1-c1cn(CC[C@H]2CC[C@@H](NC(=O)CCN3CCCCC3)[C@@H](CO)O2)nn1`, the CPE inhibition is reported as -1.83% (inactive). With `C[C@H]1CN([C@@H](C)CO)S(=O)(=O)c2ccc(-c3cncnc3)cc2O[C@H]1CN(C)Cc1ccncc1` the CPE inhibition was 35.7% (active). With `C[C@H]1CN([C@@H](C)CO)C(=O)c2cccc(NS(=O)(=O)c3ccc(F)cc3)c2O[C@@H]1CN(C)Cc1ccncc1` the CPE inhibition was 0.612% (inactive). In the case of `CCC(CO)Oc1cc(NC(=O)c2cccc3ccccc23)c2ncn(C(C)C)c2c1` (configuration not stated), the CPE inhibition is reported as -11.1% (inactive). For `COc1ccc2c3c([nH]c2c1)[C@H](CO)N(Cc1nccs1)CC31CCN(C(=O)C2CCC2)CC1`, the CPE inhibition was -3.4% (inactive). For `COCc1cn(CC[C@@H]2CC[C@@H](NC(=O)Nc3ccc(C(F)(F)F)cc3)[C@H](CO)O2)nn1`, the CPE inhibition was 2.57% (inactive). For `Cc1noc(C)c1NC(=O)Nc1ccc2c(c1)C(=O)N([C@H](C)CO)C[C@H](C)[C@H](CN(C)Cc1ccc(C(=O)O)cc1)OCCCC[C@H](C)O2`, the CPE inhibition was 3.28% (inactive). With `CCCC(=O)N1CCC2(CC1)CN(C(=O)C1CCCCC1)[C@@H](CO)c1[nH]c3cc(OC)ccc3c12` the CPE inhibition was 0.105% (inactive). With `C[C@@H]1CN([C@H](C)CO)C(=O)c2cc(NC(=O)Nc3cccc4ccccc34)ccc2O[C@@H](C)CCCCO[C@H]1CN(C)S(=O)(=O)c1cccs1` the CPE inhibition was -15.6% (inactive). For `O=C(C[C@H]1C[C@H]2c3cc(NC(=O)Cc4ccncc4)ccc3O[C@H]2[C@@H](CO)O1)NCc1cccc(F)c1`, the CPE inhibition was -1.57% (inactive). With `Cc1ccccc1OCCC(=O)OCC(=O)NC(C)c1ccccc1` (configuration not stated) the CPE inhibition was 4.9% (inactive). For `O=C(C1CCCC1)N1[C@@H](CO)[C@@H](c2ccccc2)C12CN(Cc1ccc(F)cc1)C2`, the CPE inhibition was -1.84% (inactive). For `CC(C)CC#Cc1ccc([C@H]2[C@@H](CO)N3C(=O)CN(C(=O)CN4CCOCC4)C[C@H]23)cc1`, the CPE inhibition was -8.34% (inactive). For `CCC(=O)N1CCCCN2[C@H](CO)[C@@H](c3ccc(-c4cccnc4)cc3)[C@H]2C1`, the CPE inhibition was -0.425% (inactive). For `C[C@H](CO)N1C[C@H](C)[C@H](CN(C)Cc2cncnc2)Oc2cc(-c3ccccc3F)ccc2S1(=O)=O`, the CPE inhibition was -2.27% (inactive). With `CCOC(=O)[C@H]1[C@H]2COc3ccc(Cl)cc3[C@@H]2N2C(=O)c3cc(C)ccc3NC(=O)[C@@]12C` the CPE inhibition was 4.71% (inactive). For `CC(=O)N(C)C[C@@H]1Oc2ncc(C#Cc3ccc(F)cc3)cc2C(=O)N([C@H](C)CO)C[C@@H]1C`, the CPE inhibition was 28.5% (active). For `COCC(=O)N1[C@H](CNC(=O)c2ccccn2)[C@H](c2ccccc2)[C@@H]1CO`, the CPE inhibition was 35.1% (active). With `COc1ccccc1CNC(=O)CCCN1C(=O)NC2(CCCC2)C1=O` the CPE inhibition was 54.7% (active). With `COc1ccc(C#Cc2ccc([C@@H]3[C@@H](CO)N4CCCCN(C(=O)c5ccncc5)C[C@@H]34)cc2)cc1` the CPE inhibition was 50.9% (active). With `Cc1noc(C)c1NC(=O)N(C)C[C@@H]1OCCCC[C@H](C)Oc2ccc(NC(=O)NC3CCCCC3)cc2C(=O)N([C@H](C)CO)C[C@@H]1C` the CPE inhibition was -0.006% (inactive). With `C/C=C/c1ccccc1[C@H]1[C@@H](C#N)N(c2nc(CC)cs2)[C@@H]1CO` the CPE inhibition was -4.18% (inactive). For `C[C@@H]1CN([C@@H](C)CO)C(=O)c2cc(NC(=O)Nc3ccc(C(F)(F)F)cc3)ccc2O[C@@H]1CN(C)Cc1ccncc1`, the CPE inhibition was 31.1% (active). For `C[C@@H]1CCCCO[C@@H](CN(C)C(=O)C2CCCCC2)[C@@H](C)CN([C@H](C)CO)C(=O)c2cc(NC(=O)c3ccccc3)ccc2O1`, the CPE inhibition was 17.1% (inactive). With `COc1ccc(NC(=O)Nc2cccc3c2O[C@H](CN(C)S(=O)(=O)c2ccc(F)cc2)[C@H](C)CN([C@H](C)CO)C3=O)cc1` the CPE inhibition was -3.75% (inactive). In the case of `CN1c2ccc(-c3ccc(C#N)cc3)cc2[C@@H]2[C@@H](CCN2C(=O)C2CCCCC2)[C@H]1CO`, the CPE inhibition is reported as -20.7% (inactive). With `CN1C(=O)c2cc(NC(=O)Cc3ccccc3)ccc2OC[C@H]2O[C@H](CC(=O)NCc3ccc(Cl)cc3)CC[C@H]21` the CPE inhibition was -3.46% (inactive). For `COc1cccc(S(=O)(=O)N[C@H]2C=C[C@@H](CC(=O)NCc3ccc(F)cc3)O[C@@H]2CO)c1`, the CPE inhibition was 3.36% (inactive). For `O=C(NCC1CC1)[C@@H]1[C@@H](CO)[C@@H]2Cn3c(ccc(-c4ccccc4)c3=O)[C@H]1N2Cc1nccs1`, the CPE inhibition was -2.52% (inactive). In the case of `CCOc1ccc(Oc2nc(C)cc(OC)n2)nn1`, the CPE inhibition is reported as 71.4% (active). In the case of `C[C@@H]1CCCCO[C@@H](CN(C)S(=O)(=O)c2cccs2)[C@@H](C)CN([C@H](C)CO)C(=O)c2cc(NC(=O)Nc3ccc4c(c3)OCO4)ccc2O1`, the CPE inhibition is reported as -1.49% (inactive). For `COCCn1c(SCC(=O)Nc2ccccc2F)nc2c(c1=O)SCC2`, the CPE inhibition was 69.8% (active). With `CC(C)NC(=O)N1C[C@H]2[C@@H](c3ccccc31)[C@H](CO)N2C(=O)c1ccccc1F` the CPE inhibition was -10% (inactive). For `Cc1cc(F)ccc1S(=O)(=O)Nc1ncnc2scc(-c3ccc(F)cc3)c12`, the CPE inhibition was 46.8% (active). With `O=C(NCC[C@H]1CC[C@@H](NC(=O)C2CC2)[C@H](CO)O1)c1ccc(F)cc1` the CPE inhibition was -2.58% (inactive). With `N#Cc1cccc(-c2ccc(C3[C@H]4CNC[C@@H]3N4Cc3cncnc3)cc2)c1` (some centres not stated) the CPE inhibition was -5.94% (inactive). With `OC[C@H]1[C@H](c2ccc(-c3cccc(F)c3)cc2)[C@@H]2CN(Cc3cncnc3)CCCCN12` the CPE inhibition was 58.8% (active). In the case of `C[C@@H]1CN([C@@H](C)CO)C(=O)c2cc(NC(=O)CCN3CCOCC3)ccc2O[C@H]1CN(C)C(=O)NC1CCCCC1`, the CPE inhibition is reported as -3.33% (inactive). For `C[C@H]1CCCCO[C@H](CN(C)C(=O)NC2CCCCC2)[C@@H](C)CN([C@@H](C)CO)C(=O)c2cc(NC(=O)Nc3ccc4c(c3)OCO4)ccc2O1`, the CPE inhibition was 34.9% (active). In the case of `O=C(C1CCCCC1)N1CC(=O)N2[C@H](CO)[C@H](c3ccc(Br)cc3)[C@H]2C1`, the CPE inhibition is reported as -9.75% (inactive). With `O=C(Nc1cc(F)ccc1F)N1CCCCN2[C@H](C1)[C@H](c1ccc(-c3cccnc3)cc1)[C@@H]2CO` the CPE inhibition was -2.73% (inactive). With `COc1cccc(S(=O)(=O)N[C@H]2CC[C@@H](CC(=O)NCc3ccc(F)cc3)O[C@@H]2CO)c1` the CPE inhibition was 2.23% (inactive). With `CO[C@@H]1CN(C)C(=O)c2ccc(NC(=O)Nc3ccccc3)cc2OC[C@@H](C)N(C(=O)Nc2c(C)noc2C)C[C@@H]1C` the CPE inhibition was -2.63% (inactive). With `N#C[C@@H]1[C@@H](c2ccc(C#Cc3cccc(F)c3)cc2)[C@@H](CO)N1C(=O)C1CCC1` the CPE inhibition was -2.98% (inactive). With `C[C@@H]1CN([C@H](C)CO)C(=O)c2ccccc2-c2ccccc2CO[C@H]1CN(C)C(=O)CCC(F)(F)F` the CPE inhibition was 1.69% (inactive). For `C[C@H]1CCCCO[C@@H](CN(C)Cc2ccc3c(c2)OCO3)[C@@H](C)CN([C@@H](C)CO)C(=O)c2cc(NC(=O)Nc3ccc(F)cc3)ccc2O1`, the CPE inhibition was 23% (active). For `CCCCN1CC(C)(C)[C@H](CC(=O)Nc2ccc(Br)cc2)C1=O`, the CPE inhibition was 6.43% (inactive). In the case of `O=S(=O)(c1ccccc1)N1CC[C@@H]2[C@@H](CO)Nc3ccc(C#Cc4cccc(F)c4)cc3[C@@H]21`, the CPE inhibition is reported as 1.91% (inactive). In the case of `Cc1noc(C)c1NC(=O)N(C)C[C@H]1OCCCC[C@@H](C)Oc2ccc(NC(=O)NC(C)C)cc2C(=O)N([C@@H](C)CO)C[C@H]1C`, the CPE inhibition is reported as 18% (inactive). With `COc1ccc(S(=O)(=O)N2C[C@H]3CON(C)[C@H]3C[C@H]2c2cccc(Br)c2)cc1` the CPE inhibition was -6.66% (inactive). In the case of `COc1ccccc1NC(=O)N1C[C@H]2[C@@H](c3ccccc31)[C@H](CO)N2Cc1ccc2c(c1)OCO2`, the CPE inhibition is reported as 55.6% (active).
